Consider 1 sequence from PMC7862700, “An all-to-all approach to the identification of sequence-specific readers for epigenetic DNA modifications on cytosine”.

Common to all, as to assay: DAPPL (digital affinity profiling via proximity ligation, sequencing); 10 mM Tris-HCl pH 7.5, 50 mM NaCl, 1 mM DTT, 4% glycerol, room temperature, 30 min; GST-TFs on glutathione beads, 16-mer random dsDNA library, 0.1% formaldehyde crosslink after washing; high values mean tight binding
One assay deals with T1, FLI1 (Homo sapiens, UniProt Q01543 1-452).
T1 sequence: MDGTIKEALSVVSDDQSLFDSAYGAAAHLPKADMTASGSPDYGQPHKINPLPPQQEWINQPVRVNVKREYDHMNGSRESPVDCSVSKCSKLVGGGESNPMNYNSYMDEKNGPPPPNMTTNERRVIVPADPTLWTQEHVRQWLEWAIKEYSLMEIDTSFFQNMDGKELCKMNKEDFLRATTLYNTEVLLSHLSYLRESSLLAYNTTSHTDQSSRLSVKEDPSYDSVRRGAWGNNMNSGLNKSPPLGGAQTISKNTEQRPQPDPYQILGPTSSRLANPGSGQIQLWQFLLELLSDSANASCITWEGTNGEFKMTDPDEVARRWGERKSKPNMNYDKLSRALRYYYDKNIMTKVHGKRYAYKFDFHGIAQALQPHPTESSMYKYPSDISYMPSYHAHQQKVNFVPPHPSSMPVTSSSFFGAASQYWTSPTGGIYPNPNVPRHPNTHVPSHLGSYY
To be noted: protein: recombinant; tags: N-terminal GST; dsDNA, one strand shown. Put shortly:
(§1)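 Binding signal is each hexamer's read frequency for a factor divided by its frequency in the tag-only sample. The factors were GST-fused human transcription factors from yeast, captured on glutathione beads, DNA-barcoded and pooled with that sample. Pools were incubated with 200 nmole of a random double-stranded 16-mer DNA library in Tris/NaCl/DTT/glycerol buffer at room temperature for 30 min, then washed, crosslinked with 0.1% formaldehyde, proximity-ligated with BsaI/T4 ligase (1 h, 37 °C), PCR-amplified and sequenced on an Illumina NextSeq500.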

The target of the next assay is T2, ELK1 (Homo sapiens, UniProt P19419 1-428).
T2 sequence: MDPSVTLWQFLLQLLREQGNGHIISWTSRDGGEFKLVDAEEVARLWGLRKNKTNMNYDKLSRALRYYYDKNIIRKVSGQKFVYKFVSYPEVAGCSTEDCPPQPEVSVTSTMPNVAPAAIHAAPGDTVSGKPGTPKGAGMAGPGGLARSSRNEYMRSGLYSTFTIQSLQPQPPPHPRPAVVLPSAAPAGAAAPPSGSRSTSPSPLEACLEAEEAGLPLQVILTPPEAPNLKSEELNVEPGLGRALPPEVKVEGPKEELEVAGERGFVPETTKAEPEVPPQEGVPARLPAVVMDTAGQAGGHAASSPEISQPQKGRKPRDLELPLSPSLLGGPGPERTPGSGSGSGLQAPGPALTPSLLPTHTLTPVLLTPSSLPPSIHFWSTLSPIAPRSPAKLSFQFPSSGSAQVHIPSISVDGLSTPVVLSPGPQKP
Particulars: protein: recombinant; tags: N-terminal GST; dsDNA, one strand shown. The method, boiled down:
as §1

In the next assay the target is T3, GABPA (Homo sapiens, UniProt Q06546 1-454).
T3 sequence: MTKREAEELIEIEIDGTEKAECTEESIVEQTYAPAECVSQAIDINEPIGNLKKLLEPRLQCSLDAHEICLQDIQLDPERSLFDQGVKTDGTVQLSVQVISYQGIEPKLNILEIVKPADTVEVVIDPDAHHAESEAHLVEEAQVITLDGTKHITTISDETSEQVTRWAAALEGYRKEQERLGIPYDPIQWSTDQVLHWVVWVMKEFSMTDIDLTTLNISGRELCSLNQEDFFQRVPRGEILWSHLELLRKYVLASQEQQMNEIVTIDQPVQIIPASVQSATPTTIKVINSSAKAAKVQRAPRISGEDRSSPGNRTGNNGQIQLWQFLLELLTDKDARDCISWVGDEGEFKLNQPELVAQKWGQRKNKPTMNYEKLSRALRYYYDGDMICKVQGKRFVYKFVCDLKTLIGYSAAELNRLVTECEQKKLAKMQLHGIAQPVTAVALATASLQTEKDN
Particulars: protein: recombinant; tags: N-terminal GST; dsDNA, one strand shown. The method, boiled down: as §1

The target of a further assay is T4, ERG (Homo sapiens, UniProt P11308 1-479).
T4 sequence: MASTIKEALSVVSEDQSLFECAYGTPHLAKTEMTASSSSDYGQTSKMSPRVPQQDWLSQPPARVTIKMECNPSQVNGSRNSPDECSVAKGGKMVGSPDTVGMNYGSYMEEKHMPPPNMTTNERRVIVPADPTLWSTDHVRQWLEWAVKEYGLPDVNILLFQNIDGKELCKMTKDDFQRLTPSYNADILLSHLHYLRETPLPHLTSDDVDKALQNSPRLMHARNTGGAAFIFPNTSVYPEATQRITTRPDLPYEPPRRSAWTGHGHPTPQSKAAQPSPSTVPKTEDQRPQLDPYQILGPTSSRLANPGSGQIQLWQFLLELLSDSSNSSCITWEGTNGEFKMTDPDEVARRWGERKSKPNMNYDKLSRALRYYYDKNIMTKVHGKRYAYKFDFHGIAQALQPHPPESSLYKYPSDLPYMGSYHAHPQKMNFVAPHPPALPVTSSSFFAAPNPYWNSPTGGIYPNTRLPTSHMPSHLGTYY
To be noted: protein: recombinant; tags: N-terminal GST; dsDNA, one strand shown. Put shortly:
as §1

The target of another assay is ELF1 (Homo sapiens, UniProt P32519 1-619). To be noted: protein: recombinant; tags: N-terminal GST; dsDNA, one strand shown. The method, boiled down:
as §1

In a further assay the target is T5, EHF (Homo sapiens, UniProt Q9NZC4 1-300).
T5 sequence: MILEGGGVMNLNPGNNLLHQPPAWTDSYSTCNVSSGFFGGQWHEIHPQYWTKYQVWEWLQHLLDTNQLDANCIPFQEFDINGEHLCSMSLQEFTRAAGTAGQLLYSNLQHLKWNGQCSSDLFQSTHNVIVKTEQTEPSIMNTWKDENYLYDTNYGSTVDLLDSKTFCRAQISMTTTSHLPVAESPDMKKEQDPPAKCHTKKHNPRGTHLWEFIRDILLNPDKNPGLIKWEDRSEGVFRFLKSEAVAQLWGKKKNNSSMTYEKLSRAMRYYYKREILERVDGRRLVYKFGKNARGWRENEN
To be noted: protein: recombinant; tags: N-terminal GST; dsDNA, one strand shown. Put shortly:
as §1

For another assay, the target named is SPI1 (Homo sapiens, UniProt P17947 1-270). To be noted: protein: recombinant; tags: N-terminal GST; dsDNA, one strand shown. Put shortly: as §1
In a further assay the target is SPIB (Homo sapiens, UniProt Q01892 1-262). To be noted: protein: recombinant; tags: N-terminal GST; dsDNA, one strand shown. The method, boiled down:
as §1

The target of the next assay is T6, ELK3 (Homo sapiens, UniProt P41970 1-407).
T6 sequence: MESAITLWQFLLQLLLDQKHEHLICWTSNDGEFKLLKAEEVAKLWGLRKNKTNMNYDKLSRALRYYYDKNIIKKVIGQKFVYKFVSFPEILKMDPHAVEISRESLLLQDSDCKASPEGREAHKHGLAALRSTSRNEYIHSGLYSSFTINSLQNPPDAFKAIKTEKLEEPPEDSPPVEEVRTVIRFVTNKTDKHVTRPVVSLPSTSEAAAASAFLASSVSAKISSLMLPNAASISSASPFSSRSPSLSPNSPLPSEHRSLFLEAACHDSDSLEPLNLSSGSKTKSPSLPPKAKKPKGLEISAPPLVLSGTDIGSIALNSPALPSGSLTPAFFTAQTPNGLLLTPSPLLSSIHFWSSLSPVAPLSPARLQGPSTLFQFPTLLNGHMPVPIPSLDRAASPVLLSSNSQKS
Particulars: protein: recombinant; tags: N-terminal GST; dsDNA, one strand shown. The method, boiled down:
as §1

For the next assay, the target named is T7, FEV (Homo sapiens, UniProt Q99581 1-238).
T7 sequence: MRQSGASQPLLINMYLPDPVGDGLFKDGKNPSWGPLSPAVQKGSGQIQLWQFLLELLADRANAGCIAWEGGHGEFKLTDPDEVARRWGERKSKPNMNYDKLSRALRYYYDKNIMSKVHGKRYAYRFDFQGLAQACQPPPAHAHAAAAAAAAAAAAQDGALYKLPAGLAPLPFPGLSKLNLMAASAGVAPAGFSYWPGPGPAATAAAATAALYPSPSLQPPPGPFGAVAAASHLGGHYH
Particulars: protein: recombinant; tags: N-terminal GST; dsDNA, one strand shown. The method, boiled down:
as §1

In the next assay the target is ETV5 (Homo sapiens, UniProt P41161 1-510). Particulars: protein: recombinant; tags: N-terminal GST; dsDNA, one strand shown. The method, boiled down: as §1
Chain of ETV5 (P41161 whole entry): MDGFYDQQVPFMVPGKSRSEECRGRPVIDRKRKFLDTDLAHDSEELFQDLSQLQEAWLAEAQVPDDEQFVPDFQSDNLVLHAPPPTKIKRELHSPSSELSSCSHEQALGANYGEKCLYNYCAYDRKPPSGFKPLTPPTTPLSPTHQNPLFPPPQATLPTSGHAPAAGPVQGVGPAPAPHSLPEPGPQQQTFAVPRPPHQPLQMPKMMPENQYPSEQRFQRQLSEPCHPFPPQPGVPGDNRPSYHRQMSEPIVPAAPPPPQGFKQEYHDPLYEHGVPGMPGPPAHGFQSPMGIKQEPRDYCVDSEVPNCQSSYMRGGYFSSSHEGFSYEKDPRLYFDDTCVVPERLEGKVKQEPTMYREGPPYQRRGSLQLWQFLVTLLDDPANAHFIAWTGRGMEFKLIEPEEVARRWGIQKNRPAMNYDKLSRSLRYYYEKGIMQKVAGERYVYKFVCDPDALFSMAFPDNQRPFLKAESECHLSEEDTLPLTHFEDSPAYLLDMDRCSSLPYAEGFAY
The target in a further assay is HSF1 (Homo sapiens, UniProt Q00613 1-529). Particulars: protein: recombinant; tags: N-terminal GST; chain copies: 3; dsDNA, one strand shown. The method, boiled down: as §1
Chain of HSF1 (Q00613 whole entry): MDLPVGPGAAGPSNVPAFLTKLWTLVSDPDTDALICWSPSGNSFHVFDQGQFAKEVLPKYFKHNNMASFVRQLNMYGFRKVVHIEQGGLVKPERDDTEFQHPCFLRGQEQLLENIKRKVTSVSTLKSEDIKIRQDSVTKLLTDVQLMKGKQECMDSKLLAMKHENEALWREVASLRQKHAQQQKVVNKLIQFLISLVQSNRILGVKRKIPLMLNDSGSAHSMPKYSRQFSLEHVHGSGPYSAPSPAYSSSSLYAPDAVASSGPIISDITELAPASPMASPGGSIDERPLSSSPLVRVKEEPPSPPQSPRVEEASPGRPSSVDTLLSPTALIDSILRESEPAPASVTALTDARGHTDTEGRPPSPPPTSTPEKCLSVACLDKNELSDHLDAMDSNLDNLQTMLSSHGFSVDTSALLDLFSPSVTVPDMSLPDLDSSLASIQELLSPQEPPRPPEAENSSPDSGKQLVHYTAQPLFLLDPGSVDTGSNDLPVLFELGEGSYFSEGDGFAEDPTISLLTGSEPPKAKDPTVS
In a further assay the target is T8, SPIC (Homo sapiens, UniProt Q8N5J4 1-248).
T8 sequence: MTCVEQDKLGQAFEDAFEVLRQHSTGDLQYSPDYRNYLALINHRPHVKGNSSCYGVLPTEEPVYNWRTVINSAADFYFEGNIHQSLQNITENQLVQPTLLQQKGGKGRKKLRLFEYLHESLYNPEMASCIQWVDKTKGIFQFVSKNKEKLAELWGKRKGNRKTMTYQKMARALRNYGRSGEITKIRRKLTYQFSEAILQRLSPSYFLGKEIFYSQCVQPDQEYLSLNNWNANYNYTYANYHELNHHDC
To be noted: protein: recombinant; tags: N-terminal GST; dsDNA, one strand shown. The method, boiled down:
as §1

In the next assay the target is ELF4 (Homo sapiens, UniProt Q99607 1-663). To be noted: protein: recombinant; tags: N-terminal GST; dsDNA, one strand shown. Put shortly: as §1
Chain of ELF4 (Q99607 whole entry): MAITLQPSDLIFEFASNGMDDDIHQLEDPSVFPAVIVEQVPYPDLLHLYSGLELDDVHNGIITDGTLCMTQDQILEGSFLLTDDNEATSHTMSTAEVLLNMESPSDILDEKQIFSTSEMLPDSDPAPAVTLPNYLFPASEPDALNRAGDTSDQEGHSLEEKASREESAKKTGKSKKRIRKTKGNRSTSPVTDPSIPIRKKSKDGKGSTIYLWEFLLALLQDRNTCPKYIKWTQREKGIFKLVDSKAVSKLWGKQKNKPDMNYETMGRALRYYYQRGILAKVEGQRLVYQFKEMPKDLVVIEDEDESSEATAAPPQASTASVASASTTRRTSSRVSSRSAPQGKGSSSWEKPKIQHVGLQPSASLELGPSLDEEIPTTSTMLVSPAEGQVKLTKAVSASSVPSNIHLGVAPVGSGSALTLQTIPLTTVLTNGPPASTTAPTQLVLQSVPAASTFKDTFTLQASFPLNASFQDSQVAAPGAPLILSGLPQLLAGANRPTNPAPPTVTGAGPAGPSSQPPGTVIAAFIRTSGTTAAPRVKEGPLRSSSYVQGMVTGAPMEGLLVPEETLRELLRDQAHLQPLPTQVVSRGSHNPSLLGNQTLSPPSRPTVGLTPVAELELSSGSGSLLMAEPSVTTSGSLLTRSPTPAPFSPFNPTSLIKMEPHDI
A further assay has as its target T9, ELK4 (Homo sapiens, UniProt P28324-2 1-405).
T9 sequence: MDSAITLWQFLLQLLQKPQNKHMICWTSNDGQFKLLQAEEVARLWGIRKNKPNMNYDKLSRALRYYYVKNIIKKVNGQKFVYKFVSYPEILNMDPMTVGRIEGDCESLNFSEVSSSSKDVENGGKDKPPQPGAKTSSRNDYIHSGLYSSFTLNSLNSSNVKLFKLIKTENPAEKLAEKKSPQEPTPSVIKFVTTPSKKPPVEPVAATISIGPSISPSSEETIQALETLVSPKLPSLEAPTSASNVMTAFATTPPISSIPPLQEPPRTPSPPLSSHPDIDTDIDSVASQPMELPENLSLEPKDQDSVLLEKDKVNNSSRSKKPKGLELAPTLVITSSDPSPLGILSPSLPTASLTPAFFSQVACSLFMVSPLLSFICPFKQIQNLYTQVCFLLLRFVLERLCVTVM
To be noted: protein: recombinant; tags: N-terminal GST; dsDNA, one strand shown. Put shortly:
as §1

For a further assay, the target named is T10, ETV2 (Homo sapiens, UniProt O00321 1-342).
T10 sequence: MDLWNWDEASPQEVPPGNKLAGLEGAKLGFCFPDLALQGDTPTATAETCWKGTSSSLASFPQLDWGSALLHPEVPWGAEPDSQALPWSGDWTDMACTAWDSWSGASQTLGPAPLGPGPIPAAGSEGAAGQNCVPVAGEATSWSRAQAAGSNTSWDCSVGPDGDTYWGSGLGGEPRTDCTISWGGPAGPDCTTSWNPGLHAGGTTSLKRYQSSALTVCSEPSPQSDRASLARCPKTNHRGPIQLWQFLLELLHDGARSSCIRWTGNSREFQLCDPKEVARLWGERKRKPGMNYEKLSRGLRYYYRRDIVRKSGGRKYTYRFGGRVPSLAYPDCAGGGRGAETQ
To be noted: protein: recombinant; tags: N-terminal GST; dsDNA, one strand shown. The method, boiled down:
as §1

The next assay deals with T11, ELF3 (Homo sapiens, UniProt P78545 1-371).
T11 sequence: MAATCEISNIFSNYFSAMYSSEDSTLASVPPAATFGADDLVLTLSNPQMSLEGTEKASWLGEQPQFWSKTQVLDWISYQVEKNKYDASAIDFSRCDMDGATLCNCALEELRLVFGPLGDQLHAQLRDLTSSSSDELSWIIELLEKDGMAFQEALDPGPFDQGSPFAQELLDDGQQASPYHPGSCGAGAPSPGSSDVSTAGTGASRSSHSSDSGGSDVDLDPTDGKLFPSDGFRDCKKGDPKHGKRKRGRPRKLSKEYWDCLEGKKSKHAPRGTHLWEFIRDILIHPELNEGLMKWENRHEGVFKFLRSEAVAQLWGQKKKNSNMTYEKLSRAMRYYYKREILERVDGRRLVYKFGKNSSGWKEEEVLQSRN
Particulars: protein: recombinant; tags: N-terminal GST; dsDNA, one strand shown. Put shortly: as §1

The next assay has as its target CRX (Homo sapiens, UniProt O43186 1-299). Particulars: protein: recombinant; tags: N-terminal GST; dsDNA, one strand shown. The method, boiled down: as §1
The next assay addresses ETV1 (Homo sapiens, UniProt P50549 1-477). To be noted: protein: recombinant; tags: N-terminal GST; dsDNA, one strand shown. The method, boiled down: as §1

Chain of CRX (O43186 whole entry): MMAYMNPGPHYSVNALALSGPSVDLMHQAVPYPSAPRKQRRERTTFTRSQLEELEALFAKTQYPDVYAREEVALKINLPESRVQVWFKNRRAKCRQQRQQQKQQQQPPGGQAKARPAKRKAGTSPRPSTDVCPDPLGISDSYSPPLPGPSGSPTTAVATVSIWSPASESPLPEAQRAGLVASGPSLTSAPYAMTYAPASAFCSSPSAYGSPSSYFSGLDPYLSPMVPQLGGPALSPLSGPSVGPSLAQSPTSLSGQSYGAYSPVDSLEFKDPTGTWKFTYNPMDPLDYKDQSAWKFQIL
Chain of SPIB (Q01892 whole entry): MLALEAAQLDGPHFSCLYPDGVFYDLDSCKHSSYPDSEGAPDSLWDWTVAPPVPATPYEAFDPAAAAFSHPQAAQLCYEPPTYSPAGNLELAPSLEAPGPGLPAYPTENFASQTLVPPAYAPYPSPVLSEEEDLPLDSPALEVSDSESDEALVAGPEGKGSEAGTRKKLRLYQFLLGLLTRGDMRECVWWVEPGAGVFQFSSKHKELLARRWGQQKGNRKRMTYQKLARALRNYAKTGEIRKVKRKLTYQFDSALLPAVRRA
Chain of ETV1 (P50549 whole entry): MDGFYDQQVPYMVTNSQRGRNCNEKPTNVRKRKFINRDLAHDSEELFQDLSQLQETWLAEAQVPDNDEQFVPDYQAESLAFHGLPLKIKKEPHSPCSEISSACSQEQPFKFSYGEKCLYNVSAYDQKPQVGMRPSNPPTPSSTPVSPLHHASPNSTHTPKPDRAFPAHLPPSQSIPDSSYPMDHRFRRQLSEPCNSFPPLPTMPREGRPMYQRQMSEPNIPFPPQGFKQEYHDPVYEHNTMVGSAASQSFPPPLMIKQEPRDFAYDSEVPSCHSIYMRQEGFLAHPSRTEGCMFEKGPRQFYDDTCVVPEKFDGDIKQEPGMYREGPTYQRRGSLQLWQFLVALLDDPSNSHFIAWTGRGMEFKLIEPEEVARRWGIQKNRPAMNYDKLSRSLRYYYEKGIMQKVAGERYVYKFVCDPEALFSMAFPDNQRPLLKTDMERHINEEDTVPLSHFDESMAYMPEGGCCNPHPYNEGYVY
Chain of ELF1 (P32519 whole entry): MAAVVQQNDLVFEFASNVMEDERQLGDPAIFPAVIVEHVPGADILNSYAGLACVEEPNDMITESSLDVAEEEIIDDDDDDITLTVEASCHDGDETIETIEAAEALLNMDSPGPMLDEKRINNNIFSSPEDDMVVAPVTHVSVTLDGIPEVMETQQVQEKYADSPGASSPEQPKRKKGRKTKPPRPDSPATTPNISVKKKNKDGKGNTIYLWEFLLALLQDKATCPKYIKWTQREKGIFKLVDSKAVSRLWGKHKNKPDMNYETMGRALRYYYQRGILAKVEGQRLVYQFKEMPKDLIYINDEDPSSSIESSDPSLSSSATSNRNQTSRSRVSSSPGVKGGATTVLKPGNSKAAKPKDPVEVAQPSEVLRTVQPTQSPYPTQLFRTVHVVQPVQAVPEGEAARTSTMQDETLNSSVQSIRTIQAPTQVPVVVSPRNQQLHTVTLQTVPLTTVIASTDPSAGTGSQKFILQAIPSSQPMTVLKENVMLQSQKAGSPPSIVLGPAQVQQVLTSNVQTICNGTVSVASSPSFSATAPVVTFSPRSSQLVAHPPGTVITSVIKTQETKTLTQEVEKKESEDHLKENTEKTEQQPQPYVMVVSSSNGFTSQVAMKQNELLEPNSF

Take TTTATT: the binding signal with FLI1 is 1.36 fold enrichment (6-mer frequency, TF over GST control); with ELK1 it was 1.25 fold enrichment (6-mer frequency, TF over GST control); with GABPA, 1.24 fold enrichment (6-mer frequency, TF over GST control); with ERG it was 1.26 fold enrichment (6-mer frequency, TF over GST control); in the assay with ELF1, 1.19 fold enrichment (6-mer frequency, TF over GST control); in the assay with EHF it was 1.31 fold enrichment (6-mer frequency, TF over GST control). Also, the binding signal was 1.25 fold enrichment (6-mer frequency, TF over GST control) with SPI1; 1.32 fold enrichment (6-mer frequency, TF over GST control) in the assay with SPIB; 1.31 fold enrichment (6-mer frequency, TF over GST control) with ELK3; 1.29 fold enrichment (6-mer frequency, TF over GST control) with FEV; 1.29 fold enrichment (6-mer frequency, TF over GST control) in the assay with ETV5; 1.46 fold enrichment (6-mer frequency, TF over GST control) with HSF1. For the same sequence, the binding signal is 1.25 fold enrichment (6-mer frequency, TF over GST control) with SPIC; 1.3 fold enrichment (6-mer frequency, TF over GST control) in the assay with ELF4; 1.27 fold enrichment (6-mer frequency, TF over GST control) with ELK4; 1.29 fold enrichment (6-mer frequency, TF over GST control) with ETV2; 1.29 fold enrichment (6-mer frequency, TF over GST control) with ELF3; 1.93 fold enrichment (6-mer frequency, TF over GST control) in the assay with CRX. Moreover, in the assay with ETV1, the binding signal was 1.27 fold enrichment (6-mer frequency, TF over GST control).
